Compound activity from PubChem.
The list is not random: actives were taken first. Their share in the collection is about 12%.
BAZ2B block: qHTS Assay for Inhibitors of BAZ2B; Bromodomain adjacent to zinc finger domain protein 2B (Homo sapiens), Q9UIF8; AlphaScreen BAZ2B-H3K14Ac peptide displacement; Potency, µM (series often up to 114 µM), inactives show at the top dose activity change, negative = inhibition, actives largely listed as inhibitors; 360,000 compounds, 4.4% hits; also: % is scaled to controls: 0 for no effect and ±100 for the full control effect; nearly all actives have a fitted effect of over 60% in size
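AlphaScreen luminescence quantifies BAZ2B engagement of H3K14Ac peptide; the protein and biotinylated peptide are both at 50 nM final, buffer PBS pH 7.4 with 0.01% Tween-20, all steps at room temperature.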
JMJD2A Tudor: qHTS Assay for Inhibitors of JMJD2A-Tudor Domain. AlphaScreen JMJD2A-Tudor / H3K4me3 peptide binding. Potency, µM (top dose mostly 114 µM), inactives show at the top dose activity change, negative = inhibition, usual class: inhibitors. 390,000 compounds, 4.4% hits. Lysine-specific demethylase 4A (Homo sapiens), O75164; also: % is scaled to controls: 0 for no effect and ±100 for the full control effect; nearly all actives have a fitted effect of over 50% in size
G9a block: qHTS Assay for Inhibitors of Histone Lysine Methyltransferase G9a. Histone-lysine N-methyltransferase EHMT2 (Homo sapiens), Q96KQ7. G9a H3K9 monomethylation, AlphaScreen, 2 h. Potency, µM (titrated, usually from 102 µM), for the others: at the highest dose activity, negative = inhibition, most hits filed as inhibitors. 350,000 compounds, 8.8% hits. AID 504332, 2011; also: % is scaled to controls: 0 for no effect and ±100 for the full control effect; nearly all actives have a fitted effect of over 75% in size
Target sequence (Q96KQ7 913-1193 limits assumed): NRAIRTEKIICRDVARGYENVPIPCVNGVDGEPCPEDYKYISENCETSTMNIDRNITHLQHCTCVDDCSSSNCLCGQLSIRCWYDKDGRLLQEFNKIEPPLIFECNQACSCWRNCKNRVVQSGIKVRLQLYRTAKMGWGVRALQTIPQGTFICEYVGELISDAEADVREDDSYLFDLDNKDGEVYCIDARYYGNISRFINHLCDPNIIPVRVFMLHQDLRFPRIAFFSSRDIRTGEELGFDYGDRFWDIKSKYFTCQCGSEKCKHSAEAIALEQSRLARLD
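Enzyme 20 nM + cpd, 15 min RT; add b-H3K9 pep 500 nM / SAM 20 uM; 2 h RT; anti-H3K9me1 Ab 0.5 ug/mL + SA donor / anti-rabbit acceptor beads 20 ug/mL each, 10 min; AlphaScreen read.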
HP1b chromo inh: HTS for Inhibitors of HP1-beta Chromodomain Interactions with Methylated Histone Tails; AlphaScreen HP1-beta / biotin-H3K9me3 peptide binding; Potency, µM (doses to about 114 µM), for the others: at the highest dose activity change, negative = inhibition, hits mostly inhibitors; 390,000 compounds, 0.56% hits; also: nearly all actives have a fitted effect of over 70% in size
Target sequence (P83916 whole entry, looked up): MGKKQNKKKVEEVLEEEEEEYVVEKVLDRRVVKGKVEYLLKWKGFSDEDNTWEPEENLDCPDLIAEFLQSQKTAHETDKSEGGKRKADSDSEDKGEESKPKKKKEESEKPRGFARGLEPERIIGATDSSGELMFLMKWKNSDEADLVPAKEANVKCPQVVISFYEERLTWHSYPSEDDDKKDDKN
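Compound inhibition of the preformed complex between 50 nM HP1-beta and 50 nM biotinylated H3K9me3 peptide was read by AlphaScreen. Buffer was PBS pH 7.4 with 0.01% Tween-20. Incubations ran 30 min at room temperature, with 10 ug/mL donor/acceptor beads.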
Sfp PPTase inh: qHTS Assay for Inhibitors of Bacillus subtilis Sfp phosphopantetheinyl transferase (PPTase). Biochemical Sfp PPTase activity, qHTS. Potency, µM, for inactives: largest response in the series, negative = inhibition, most hits filed as inhibitors. 310,000 compounds, 3.5% hits. AID 1490, 2009;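 also: the enzyme is Sfp with the accession as filed and its product quenches rhodamine fluorescence; 0% = enzyme reaction without inhibitor and -100% = no enzyme wells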
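Buffer: 50 mM Hepes-Na pH 7.6, 10 mM MgCl2, 0.01% Nonidet P-40, 0.01% BSA. Enzyme 15 nM, pre-exposed to compound 15 min; substrates then added and fluorescence change tracked over 30 min.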
TDP1 inh: qHTS Assay for Inhibitors of Tyrosyl-DNA Phosphodiesterase (TDP1); recombinant TDP1, AlphaScreen DNA substrate cleavage; Potency, µM (series often up to 130 µM), without a hit: at the top dose activity change, negative = inhibition, most hits filed as inhibitors; 350,000 compounds, 0.28% hits; AID 485290, 2010; also: % is scaled to controls: 0 for no effect and ±100 for the full control effect; nearly all actives have a fitted effect of over 40% in size
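Compounds were preincubated with Tdp1 (1 nM final) for 15 min at room temperature before substrate (15 nM final) started a 5 min reaction; beads (10 ug/ml final) were then added for 10 min before AlphaScreen detection.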
Numbers without * were called inactive; [ ] = remark or other dose. Calls follow the shape of the dose curve; as a rule, active = well fitted curve in the direction sought with a large enough effect; inconclusive = small, poorly fitted or top-dose-only effect, or another doubt; inactive = no such curve, though single readings can be large; an effect the other way counts as inactive or inconclusive. Potency is read from the fitted curve at half-maximal effect.

Results for CC1CCN(CCCOc2ccc(Cl)cc2Br)CC1 ?
BAZ2B block: inconclusive; JMJD2A Tudor: 20µM*; G9a block: 20µM*; HP1b chromo inh: inconclusive; Sfp PPTase inh: 6%; TDP1 inh: -5%

Results for CN1C(=O)c2ccc(NC(=O)c3c(C(=O)O)cccc3[N+](=O)[O-])cc2C1=O ?
BAZ2B block: 2%; JMJD2A Tudor: -8%; G9a block: 40µM*; HP1b chromo inh: 16%; Sfp PPTase inh: -8%

What do the screens show for `CCOC(=O)c1c(-c2ccccc2)csc1NC(=O)CSc1ccccc1`?
BAZ2B block: 45%; JMJD2A Tudor: 38%; G9a block: 29%[59 µM]; HP1b chromo inh: 52%; Sfp PPTase inh: -8%; TDP1 inh: 5%

What do the screens show for `CCOc1ccc(-c2nc(SCC(=O)Nc3ccc(C)c(C)c3)n3[nH]c(=O)cc3n2)cc1`?
BAZ2B block: 50µM*; JMJD2A Tudor: 50µM*; G9a block: -4%[59 µM]; HP1b chromo inh: inconclusive; TDP1 inh: 0%

Results for S=C1NCCOCCOCCOCCN1 ?
BAZ2B block: -1%; JMJD2A Tudor: 2%; G9a block: -59%; HP1b chromo inh: 29%; Sfp PPTase inh: -2%; TDP1 inh: -4%

How did CC(C)N1C(=O)CC(Nc2cccc3cccc(N)c23)C1=O (stereo unspecified) do in these assays?
BAZ2B block: inconclusive; JMJD2A Tudor: inconclusive; G9a block: 45µM*; HP1b chromo inh: -23%; Sfp PPTase inh: -11%; TDP1 inh: 6%

What do the screens show for `Cc1cc(Br)cc2c1N(Cc1ccccc1OC(C)C)C(=O)C2=O`?
BAZ2B block: 6.3µM*; JMJD2A Tudor: 18µM*; G9a block: 8.9µM*; HP1b chromo inh: inconclusive; TDP1 inh: 13%

What do the screens show for `Cc1ccc([C@@H]2[C@@H]3C(=O)N(C)C(=O)[C@@H]3[C@]3(Cc4ccccc4)C(=O)N(CCO)CC(=O)N23)o1`?
BAZ2B block: -3%; JMJD2A Tudor: -9%; G9a block: 8%; HP1b chromo inh: 49%; Sfp PPTase inh: -1%

Results for COc1ccc(C(NC(=O)c2cccnc2)c2cc(Cl)c3cccnc3c2O)cc1OC (stereo unspecified) ?
BAZ2B block: inconclusive; JMJD2A Tudor: -22%; G9a block: 19%[0.501 µM]; HP1b chromo inh: 57%; Sfp PPTase inh: -1%; TDP1 inh: 8%

How did O=C(Nc1cccc(F)c1)c1ccc2c(c1)N(Cc1ccccc1)C(=O)c1ccccc1S2(=O)=O do in these assays?
BAZ2B block: -2%; JMJD2A Tudor: -9%; G9a block: 6%[59 µM]; HP1b chromo inh: 44%; TDP1 inh: 6%

How did Cc1cc(C)n2nc3nc(N4CCCCC4)nc(-c4ccco4)c3c2n1 do in these assays?
BAZ2B block: 79µM*; JMJD2A Tudor: inconclusive; G9a block: 4µM*; HP1b chromo inh: -14%; Sfp PPTase inh: inconclusive; TDP1 inh: -4%

How did CCN(CC)S(=O)(=O)c1ccc(NC2c3ccccc3C(=O)N2Cc2ccc3c(c2)OCO3)cc1 (stereo unspecified) do in these assays?
BAZ2B block: 0%; JMJD2A Tudor: -18%; G9a block: 40µM*; HP1b chromo inh: 14%; Sfp PPTase inh: -4%; TDP1 inh: 3%

What do the screens show for `Cc1ccc(/C=N/NC(=O)C2(O)c3ccccc3-c3ccccc32)o1`?
BAZ2B block: -31%; JMJD2A Tudor: -8%; G9a block: 56µM*; HP1b chromo inh: 30%; Sfp PPTase inh: inconclusive; TDP1 inh: -4%
